Only some compounds are listed: those with a hit (about 6.1% of all), similar ones and a draw of the others.
HepG2 tox: HepG2 cytotoxicity, counter-screen for TGF-b inhibitors | HepG2 CAGA-GFP viability, ATP luminescence, 18 h | Potency, µM (highest dose often 46.1 µM), without a hit: at the top dose activity change, negative = cytotoxicity, actives largely listed as cytotoxic | actives 0.76% (n = 410,000)
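CellTiter-Glo luminescence gave cytotoxicity after 18 hours at 37 degrees C. The cells were HepG2 CAGA-GFP in 1% FBS DMEM, stimulated with 500 pg/mL TGF-beta after compound addition. %Activity was normalised to no-cell wells (complete cell-killing) and DMSO (no toxicity), and curves were fitted and classified.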
RORgamma inh: inhibitors of mouse ROR gamma transcriptional activity; Drosophila S2 Gal4-RORgamma UAS-luciferase reporter, 20 h; Potency, µM (series often up to 53.6 µM), without a hit: at the top dose activity change, negative = inhibition, actives largely listed as inhibitors; actives 5.4% (n = 310,000); AID 2551; also: % is scaled to controls: 0 for no effect and ±100 for the full control effect; nearly all actives have a fitted effect of over 60% in size
Target sequence (P51450 whole entry, looked up, the tested form may be a part): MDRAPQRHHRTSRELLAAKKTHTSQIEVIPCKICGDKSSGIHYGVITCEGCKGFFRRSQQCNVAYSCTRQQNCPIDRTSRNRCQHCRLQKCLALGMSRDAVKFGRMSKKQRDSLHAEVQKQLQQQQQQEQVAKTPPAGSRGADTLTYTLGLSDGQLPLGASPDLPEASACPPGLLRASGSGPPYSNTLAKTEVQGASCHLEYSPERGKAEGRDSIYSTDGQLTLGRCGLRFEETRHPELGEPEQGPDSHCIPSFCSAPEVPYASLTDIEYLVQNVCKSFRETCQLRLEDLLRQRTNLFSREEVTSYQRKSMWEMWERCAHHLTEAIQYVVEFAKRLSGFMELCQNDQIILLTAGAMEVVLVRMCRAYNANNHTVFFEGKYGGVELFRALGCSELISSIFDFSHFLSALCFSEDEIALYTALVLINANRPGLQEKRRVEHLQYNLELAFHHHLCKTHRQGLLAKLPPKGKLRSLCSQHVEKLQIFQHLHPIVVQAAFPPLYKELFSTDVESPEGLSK
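Using a luciferase readout, inhibitors were identified by reduced reporter activity in Drosophila cells coexpressing a copper-inducible Gal4–ROR gamma fusion and UAS-driven Photinus luciferase, incubated 20 hr after 700 uM copper sulfate.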
TGFb inhibitor: inhibitors of TGF-b signaling; HepG2 CAGA-GFP TGF-b/SMAD3 reporter, GFP fluorescence, 18 h; TGF-beta stimulated, 500 pg/mL final; Potency, µM (titrated, usually from 46.1 µM), without a hit: at the highest dose activity, negative = inhibition, most hits filed as inhibitors; actives 1.2% (n = 410,000); AID 588855; also: % is scaled to controls: 0 for no effect and ±100 for the full control effect; nearly all actives have a fitted effect of over 65% in size
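Cell-based qHTS in HEPG2 carrying a CAGA-GFP Smad reporter; compounds added before 500 pg/mL final TGF-beta, 18 h incubation at 37 degrees C, GFP fluorescence quantified per cell by imaging cytometry.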
ATXN2 expr inh: ATXN2 expression inhibition | HEK-293 ATXN2-luciferase reporter, luminescence, 24 h | Potency, µM (highest dose often 57 µM), without a hit: at the top dose activity change, negative = inhibition, actives largely listed as inhibitors | actives 0.72% (n = 360,000) | AID 1745845; also: % is scaled to controls: 0 for no effect and ±100 for the full control effect; nearly all actives have a fitted effect of over 55% in size
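ATXN2-luciferase reporter cells (luciferase flanked by upstream and downstream ATXN2 gene portions) were treated 24 h at 37 °C with compounds at up to 57 uM. SteadyGlo luminescence gave expression; GF-AFC fluorescence gave viability.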
ATXN viability: reduces viability in counter-screen for ATXN expression inhibitors; actives 0.49% (n = 400,000); S2 cells (HEK-293 line with an ATXN2-luciferase reporter) viability, CellTiter-Fluor protease fluorescence, 24 h; Potency, µM (top dose mostly 56.7 µM), hits mostly cytotoxic; also: nearly all actives have a fitted effect of over 40% in size
Gal4-VP16 FLuc: inhibits Gal4-VP16 luciferase reporter, ROR gamma counter-screen | Drosophila S2 Gal4-VP16 UAS-luciferase, luminescence, 20 h | Potency, µM (highest dose often 53.6 µM), for inactives: top-dose activity, negative = inhibition, usual class: inhibitors | actives 3.5% (n = 310,000) | AID 2546;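 also: Gal4-VP16 expression switched on by copper sulfate through the metallothionein promoter; % is scaled to controls: 0 for no effect and ±100 for the full control effect; nearly all actives have a fitted effect of over 50% in size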
* = called active by the depositor; i = inactive; ? = inconclusive; . = not tested or not shown; ! = a repeat was not active; [ ] = dose if it differs, or a comment. Calls follow the shape of the dose curve; as a rule, active = well fitted curve in the direction sought with a large enough effect; inconclusive = small, poorly fitted or top-dose-only effect, or another doubt; inactive = no such curve, though single readings can be large; an effect the other way counts as inactive or inconclusive. Potency is read from the fitted curve at half-maximal effect.

SMILES	HepG2 tox	RORgamma inh	TGFb inhibitor	ATXN2 expr inh	ATXN viability	Gal4-VP16 FLuc
COc1ccccc1N1CCN(C(=S)NC(=O)/C=C/c2ccc(F)cc2)CC1	-24%	3.5µM*	?	-5%	i	10µM*
CN(C)c1ccc(/C=C\C=C/c2ccnc3ccccc23)cc1	-32%	.	8.9µM*	.	.	.
CCCCCCc1cc2cc(C(=O)Nc3ccccc3)c(=O)oc2cc1O	-6%	?	?	7.1µM*	i	4.5µM*
CCOC(=O)C1=C(C)Nc2nc(=S)[nH]n2C1c1ccc(Cl)cc1 (centres undefined)	-10%	10µM*	2%	.	i	-13%
O=C(COc1ccc(Br)cc1Cl)NC(=S)Nc1ccccn1	-5%	?	-14%	26%	i	?
CC1=CC(=O)C=C(C)C1=NOC(=O)c1cccc([N+](=O)[O-])c1	-2%	11µM*	-5%	1%	i	?
COc1ccc(C)cc1Nc1n[n+](-c2ccccc2)c(-c2ccc(OC)c(OC)c2OC)s1	-22%	?	?	?	?	-15%
COc1ccc(S(=O)(=O)NCCc2sc(-c3ccccc3)nc2C)cc1OC	-30%	.	-3%	-13%	i	.
CCOc1ccc2nc(NC(=O)C(NS(=O)(=O)c3cccc4nsnc34)C(C)C)sc2c1 (centres undefined)	-21%	16µM*	?	6%	i	?
Oc1ccccc1-c1nnc(-c2ccc(C(F)(F)F)cc2)o1	-18%	3.5µM*	2%	55%	i	6.3µM*
CCNc1ncc2nc(-c3cccc(C#N)c3)c(=O)n(Cc3cccc(OC)c3)c2n1	.	-2%	.	.	.	4%
COc1cccc(NC(=S)NCc2ccccc2)c1	-31%	10µM*	-21%	.	i	8.9µM*
Cc1ccc(C)c(N2CCN(C(=O)CCCCCn3c(=O)[nH]c4ccccc4c3=O)CC2)c1	0%	.	13%	.	.	.
O=C(CC(=O)N/N=C/c1ccc(Cl)cc1Cl)NCc1ccccc1	-6%	13%	-10%	-8%	i	2%
O=C(Nc1ccnn1C1CCN(Cc2ccccc2)CC1)C1CCCC1	-3%	7%	?	6%	i	8%
Cn1c(=N)n(CC(=O)c2ccccc2)c2ccccc21	-52%	8.9µM*	-3%	?	i	11µM*
C=CC[n+]1ccc(/C=C2\C=Cc3cc(C)ccc3N2CC)c2ccccc21	-47%	1.3µM*	2.8µM*	?	9.5µM*	1.3µM*
Cc1cc(C(=O)NNC(=S)NC(=O)/C=C/c2ccccc2Cl)n[nH]1	-70%	?	?	-22%	i	13µM*
CCOc1ccc(C(C)NC(=S)NC2CCCCC2)cc1OCC (centres undefined)	2%	7.1µM*	?	-32%	?	14µM*
O=C(Nc1ccc(F)cc1Cl)C1CCN(c2ncnc3c2nc2n3CCCCC2)CC1	-4%	.	?	-10%	i	.
CNC(=S)Nc1cc2oc3ccccc3c2cc1OC	-5%	7.9µM*	?	2%	i	13µM*
COc1ccc(-c2sc3cc4c(cc3c2-c2ccc(OCCN3CCOCC3)cc2)OCO4)cc1	-10%	.	-4%	-3%	i	.
O=C1CC2(CCCCC2)CC(=O)N1CCc1ccccc1	-17%	.	13%	4%	i	.
O=C(Nc1ccc2ccccc2c1)c1ccc(Cl)cc1	-2%	?	-2%	.	?	?
Cc1ccc(NC(=S)N/N=C/c2ccc(Cl)c([N+](=O)[O-])c2)cc1	-33%	18µM*	-25%	-3%	?	?
SMILES	HepG2 tox	RORgamma inh	TGFb inhibitor	ATXN2 expr inh	ATXN viability	Gal4-VP16 FLuc
CCOc1cccc(/C=N/Nc2nc(N3CCCC3)nc(N3CCCC3)n2)c1O	16%	?	7%	.	i	-5%
CCOC(=O)C1(CC2CCCCO2)CCN(Cc2cc(F)ccc2-n2cccn2)CC1 (centres undefined)	-16%	15%	-5%	-14%	i	15%
COc1ccc2[nH]c3c(NCCC4=CCCCC4)ncnc3c2c1	-114%	?	?	?	?	7.1µM*
FC(F)Sc1ccc(N=C2NN=C(c3ccc4c(c3)OCCO4)CS2)cc1	-25%	-20%	?	.	.	5%
CCCCCCSc1cc(-c2nc3ccc(C)cn3c2NCCCC)ccc1OC	-57%	.	?	0%	14µM*	.
Cc1ccc(S(=O)(=O)Nc2ccc3c(c2)CCCN3C(=O)c2cccs2)cc1	-24%	.	-23%	?	?	.
CN(C)CCCN1c2ccccc2Sc2ccc(Cl)cc21	18µM*!	4%	?	20µM*!	i	-16%
O=S(=O)(c1ccc2ccccc2c1)n1nc(-c2ccco2)nc1NCc1cccc(Cl)c1	-2%	.	5%	4%	i	.
Cc1ccc(NC(=S)NCc2cccs2)cc1	7%	11µM*	-23%	39%	i	?
CSc1ccccc1-c1nnc(NC(=O)Cc2ccccc2)o1	6%	1µM*	6%	-16%	i	2.5µM*
C=CCN1C(c2cccc(C(F)(F)F)c2)=CS/C1=C(/C#N)c1nnc(N2CCOCC2)n1-c1ccccc1	-27%	?	?	0%	i	-16%
CC(c1ccccc1)n1c(-c2ccncc2)n[nH]c1=S (centres undefined)	15%	?	6%	-15%	i	?
Cc1ccc2nc(-c3ccc(NC(=O)C4CCCO4)cc3)[nH]c2c1 (centres undefined)	-33%	6.3µM*	5%	-35%	i	7.1µM*
O=C(Nc1ccccc1Br)N1CCN2CCCCC2C1 (centres undefined)	8%	.	12%	15%	i	.
COc1ccc(-c2ccc(C(=O)N(C)Cc3csc(C)n3)c(N3CCC(N4CCc5ccccc5C4)CC3)n2)cc1	.	.	.	.	i	.
CC(=O)N1CCN(c2ccc(O)cc2)CC1	.	.	.	-17%	i	.
CCc1ccc2occ(CC(=O)N(Cc3ccccc3)C3CCS(=O)(=O)C3)c2c1 (centres undefined)	-19%	.	-26%	-12%	?	.
Cc1cccc(C(=O)NC(=S)NNC(=O)COc2c(C)cccc2C)c1	-15%	13µM*	-17%	-15%	i	?
CCCn1c2ccccc2c2cnn(CC(=O)Nc3cc(OC)c(OC)c(OC)c3)c(=O)c21	-8%	.	?	.	.	.
CC(C)S(=O)(=O)c1oc(-c2cccs2)nc1S(=O)(=O)c1ccc(F)cc1	3.5µM*	.	2.5µM*	.	.	.
CCOC(=O)C1=C(C)C(c2ccccc2OC)NC(=O)N1 (centres undefined)	2%	2%	-24%	-5%	i	-5%
C[C@@H]1C[C@H]2[C@@H]3CCC4=CC(=O)C=C[C@]4(C)[C@@]3(F)C(O)C[C@]2(C)[C@@]1(O)C(=O)CO (some centres undefined)	5%	.	6%	.	.	.
C=CCNC(=S)NNC(=O)C(CCC(C)C)CC(C)(C)O (centres undefined)	-26%	14µM*	0%	-9%	i	?

From PubChem BioAssay
